# The supplement of paper PMC8728848
# Only a selection was taken, and the strongest signals are over-represented in it overall.
# B1: DC-ASPGR (Homo sapiens), CLC10_HUMAN (protein)
# chain: LDQNSKFQRDLVTLRTDFSNFTSNTVAEIQALTSQGSSLEETIASLKAEVEGFKQERQAVHSEMLLRVQQLVQDLKKLTCQVATLNNNASTEGTCCPVNWVEHQDSCYWFSHSGMSWAEAEKYCQLKNAHLVVINSREEQNFVQKYLGSAYTWMGLSDPEGAWKWVDGTDYATGFQNWKPGQPDDWQGHGLGGGEDCAHFHPDGRWNDDVCQRPYHWVCEAGLGQTSQESHVEPKSCDKTHTCPPCPAPELLGGPSVFLFPPKPKDTLMISRTPEVTCVVVDVSHEDPEVKFNWYVDGVEVHNAKTKPREEQFNSTYRVVSVLTVLHQDWLNGKEYKCKVSNKGLPSSIEKTISKAKGQPREPQVYTLPPSQEEMTKNQVSLTCLVKGFYPSDIAVEWESNGQPENNYKTTPPVLDSDGSFFLYSRLTVDKSRWQEGNVFSCSVMHEALHNHYTQK
# B2: CLEC-1 (Homo sapiens), Q9NZH3 (protein)
# chain: MQAKYSSTRDMLDDDGDTTMSLHSQASATTRHPEPRRTEHRAPSSTWRPVALTLLTLCLVLLIGLAAWGLLFFQYYQLSNTGQDTISQMEERLGNTSQELQSLQVQNIKLAGSLQHVAEKLCRELYNKAGAHRCSPCTEQWKWHGDNCYQFYKDSKSWEDCKYFCLSENSTMLKINKQEDLEFAASQSYSEFFYSYWTGLLRPDSGKAWLWMDGTPFTSELFHIIIDVTSPRSRDCVAILNGMIFSKDCKELKRCVCERRAGMVKPESLHVPPETLGEGD
# Legend:
# Assay in all cases: glycan array binding signal (z-score within array); higher = stronger binding
# Conditions in all cases: glycan notation: IUPAC condensed, linker removed
# [1] = molecular target: Fuc(a1-2)Gal(b1-3)GlcNAc(b1-2)Man(a1-3)[Fuc(a1-2)Gal(b1-3)GlcNAc(b1-2)Man(a1-6)]Man(b1-4)GlcNAc(b1-4)GlcNAc
# In short: (§1)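 The binding signal is a Z-score computed within each array and averaged over linkers. Arrays of the same protein sequence at different concentrations or buffers were also averaged together. Data originate from 3228 arrays in the Consortium for Functional Glycomics database, kept only where the protein sequence was available.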
# [2] = molecular target: Fuc(a1-2)Gal(b1-4)Glc
# In short: as §1
# [3] = molecular target: Fuc(a1-2)Gal(b1-4)GlcNAc
# In short: as §1
# [4] = molecular target: Fuc(a1-2)Gal(b1-4)GlcNAc6S
# In short: as §1
# [5] = molecular target: Fuc(a1-2)[Gal(a1-3)]Gal
# In short: as §1
# [6] = molecular target: Fuc(a1-2)[Gal(a1-3)]Gal(b1-4)Glc
# In short: as §1
# [7] = molecular target: Fuc(a1-2)[Gal(a1-3)]Gal(b1-4)GlcNAc(b1-2)Man(a1-3)[Fuc(a1-2)[Gal(a1-3)]Gal(b1-4)GlcNAc(b1-2)Man(a1-6)]Man(b1-4)GlcNAc(b1-4)GlcNAc
# In short: as §1
# [8] = molecular target: Fuc(a1-2)[GalNAc(b1-3)]Gal
# In short: as §1
# [9] = molecular target: Fuc(a1-3)GlcNAc
# In short: as §1
# [10] = molecular target: Fuc(a1-3)[Gal(b1-4)]GlcNAc
# In short: as §1
# [11] = molecular target: Fuc(a1-3)[GalNAc(b1-4)]GlcNAc
# In short: as §1
# [12] = molecular target: Fuc(b1-3)GlcNAc
# In short: as §1
# [13] = molecular target: Gal(a1-2)Gal
# In short: as §1
# [14] = molecular target: Gal(b1-3)[Fuc(a1-4)]GlcNAc(b1-2)Man(a1-3)[Gal(b1-3)[Fuc(a1-4)]GlcNAc(b1-2)Man(a1-6)]Man(b1-4)GlcNAc(b1-4)[Fuc(a1-6)]GlcNAc
# In short: as §1
# [15] = molecular target: Gal(b1-4)GlcNAc(b1-3)Gal(b1-4)[Fuc(a1-3)]GlcNAc(b1-3)Gal(b1-4)[Fuc(a1-3)]GlcNAc
# In short: as §1
# [16] = molecular target: Gal(b1-4)GlcNAc(b1-6)Gal(b1-4)GlcNAc(b1-6)GalNAc
# In short: as §1
# [17] = molecular target: Gal(b1-4)GlcNAc(b1-6)GalNAc
# In short: as §1
# [18] = molecular target: Gal(b1-4)GlcNAc(b1-6)[Gal(b1-3)]GalNAc
# In short: as §1
# [19] = molecular target: Gal3S(b1-3)GalNAc
# In short: as §1
# [20] = molecular target: Gal3S6S(b1-4)GlcNAc6S
# In short: as §1
# [21] = molecular target: GalNAc(b1-4)GlcNAc
# In short: as §1
# [22] = molecular target: Glc(a1-4)Glc
# In short: as §1
# [23] = molecular target: Glc(b1-4)Glc
# In short: as §1
# [24] = molecular target: GlcA(b1-3)Gal
# In short: as §1
# [25] = molecular target: GlcNAc(a1-4)Gal(b1-4)GlcNAc(b1-3)Gal(b1-4)GlcNAc
# In short: as §1
# [26] = molecular target: GlcNAc(b1-3)GalNAc
# In short: as §1
# [27] = molecular target: GlcNAc(b1-6)GalNAc
# In short: as §1
# [28] = molecular target: Neu5Ac(a2-3)Gal6S(b1-4)GlcNAc
# In short: as §1
# [29] = molecular target: Neu5Ac(a2-6)Gal(b1-4)GlcNAc
# In short: as §1
# [30] = molecular target: Neu5Ac(a2-8)Neu5Ac(a2-8)Neu5Ac(a2-3)Gal(b1-4)Glc
# In short: as §1
# [31] = molecular target: Fuc(a1-2)[Gal(a1-4)]Gal(b1-4)GlcNAc
# In short: as §1
# [32] = molecular target: Fuc(a1-3)[Gal(b1-4)]GlcNAc(b1-4)Gal(b1-4)[Fuc(a1-3)]GlcNAc(b1-4)Gal(b1-4)[Fuc(a1-3)]GlcNAc
# In short: as §1
# [33] = molecular target: Gal(a1-3)Gal
# In short: as §1
# [34] = molecular target: Gal(a1-3)Gal(b1-3)GlcNAc(b1-2)Man(a1-3)[Gal(a1-3)Gal(b1-3)GlcNAc(b1-2)Man(a1-6)]Man(b1-4)GlcNAc(b1-4)GlcNAc
# In short: as §1
# [35] = molecular target: Gal(a1-4)Gal(b1-4)GlcNAc(b1-2)Man(a1-3)[Gal(a1-4)Gal(b1-4)GlcNAc(b1-2)Man(a1-6)]Man(b1-4)GlcNAc(b1-4)GlcNAc
# In short: as §1
# [36] = molecular target: Gal(b1-2)Gal
# In short: as §1
# [37] = molecular target: Gal(b1-3)[GlcNAc(b1-6)]GalNAc
# In short: as §1
# [38] = molecular target: Gal(b1-4)GlcNAc(b1-2)Man(a1-3)Man(b1-4)GlcNAc(b1-4)GlcNAc
# In short: as §1
# [39] = molecular target: Gal(b1-4)GlcNAc(b1-2)Man(a1-3)[Gal(b1-4)GlcNAc(b1-2)Man(a1-6)]Man(b1-4)GlcNAc(b1-4)GlcNAc
# In short: as §1
# [40] = molecular target: Gal(b1-4)GlcNAc(b1-2)Man(a1-3)[GlcNAc(b1-2)Man(a1-6)]Man(b1-4)GlcNAc(b1-4)GlcNAc
# In short: as §1
# [41] = molecular target: Gal(b1-4)GlcNAc(b1-2)Man(a1-3)[Man(a1-6)]Man(b1-4)GlcNAc(b1-4)GlcNAc
# In short: as §1
# [42] = molecular target: Gal(b1-4)GlcNAc(b1-3)GalNAc
# In short: as §1
# [43] = molecular target: Gal6S(b1-4)GlcNAc6S
# In short: as §1
# [44] = molecular target: GalNAc(a1-3)Gal
# In short: as §1
# [45] = molecular target: GlcNAc(a1-4)Gal(b1-3)GlcNAc
# In short: as §1
# [46] = molecular target: GlcNAc(a1-4)Gal(b1-4)GalNAc
# In short: as §1
# [47] = molecular target: GlcNAc(a1-4)Gal(b1-4)GlcNAc
# In short: as §1
# [48] = molecular target: GlcNAc(a1-6)Gal(b1-4)GlcNAc
# In short: as §1
# [49] = molecular target: Man(a1-3)[Man(a1-6)]Man(a1-6)[Man(a1-2)Man(a1-3)]Man(b1-4)GlcNAc(b1-4)GlcNAc
# In short: as §1
# [50] = molecular target: Neu5Ac(a2-3)Gal(b1-4)GlcNAc(b1-6)[Neu5Ac(a2-3)Gal(b1-3)]GalNAc
# In short: as §1
# [51] = molecular target: Neu5Ac(a2-3)Gal(b1-4)[Fuc(a1-3)]GlcNAc(b1-3)GalNAc
# In short: as §1
# [52] = molecular target: Neu5Ac(a2-3)GalNAc
# In short: as §1
# [53] = molecular target: Neu5Ac(a2-6)Gal(b1-4)GlcNAc(b1-3)Gal(b1-4)GlcNAc(b1-3)Gal(b1-4)GlcNAc
# In short: as §1
# [54] = molecular target: Neu5Ac(b1-6)GalNAc
# In short: as §1
# [55] = molecular target: Neu5Gc(a2-6)GalNAc
# In short: as §1
binder,measurement,setting,value
B1,glycan array binding signal (z-score),[1],-0.074
same,glycan array binding signal (z-score),[2],-0.082
same,glycan array binding signal (z-score),[3],-0.165
same,glycan array binding signal (z-score),[4],-0.177
same,glycan array binding signal (z-score),[5],-0.287
same,glycan array binding signal (z-score),[6],-0.303
same,glycan array binding signal (z-score),[7],-0.297
same,glycan array binding signal (z-score),[8],3.91
same,glycan array binding signal (z-score),[9],-0.256
same,glycan array binding signal (z-score),[10],-0.246
same,glycan array binding signal (z-score),[11],2.36
same,glycan array binding signal (z-score),[12],-0.235
same,glycan array binding signal (z-score),[13],-0.14
same,glycan array binding signal (z-score),[14],-0.15
same,glycan array binding signal (z-score),[15],-0.197
same,glycan array binding signal (z-score),[16],-0.298
same,glycan array binding signal (z-score),[17],3.86
same,glycan array binding signal (z-score),[18],-0.173
same,glycan array binding signal (z-score),[19],-0.146
same,glycan array binding signal (z-score),[20],-0.248
same,glycan array binding signal (z-score),[21],2.66
same,glycan array binding signal (z-score),[22],5.49
same,glycan array binding signal (z-score),[23],-0.27
same,glycan array binding signal (z-score),[24],-0.276
same,glycan array binding signal (z-score),[25],-0.092
same,glycan array binding signal (z-score),[26],-0.27
same,glycan array binding signal (z-score),[27],4.28
same,glycan array binding signal (z-score),[28],-0.179
same,glycan array binding signal (z-score),[29],-0.236
same,glycan array binding signal (z-score),[30],-0.244
B2,glycan array binding signal (z-score),[1],6.09
same,glycan array binding signal (z-score),[31],-0.046
same,glycan array binding signal (z-score),[32],0.063
same,glycan array binding signal (z-score),[33],-0.376
same,glycan array binding signal (z-score),[34],3.16
same,glycan array binding signal (z-score),[35],5.92
same,glycan array binding signal (z-score),[36],-0.482
same,glycan array binding signal (z-score),[37],-0.033
same,glycan array binding signal (z-score),[38],1.79
same,glycan array binding signal (z-score),[39],0.112
same,glycan array binding signal (z-score),[40],-0.583
same,glycan array binding signal (z-score),[41],11
same,glycan array binding signal (z-score),[42],-0.261
same,glycan array binding signal (z-score),[19],-0.341
same,glycan array binding signal (z-score),[20],3.17
same,glycan array binding signal (z-score),[43],0.66
same,glycan array binding signal (z-score),[44],-0.34
same,glycan array binding signal (z-score),[45],-0.516
same,glycan array binding signal (z-score),[46],-0.035
same,glycan array binding signal (z-score),[47],2.86
same,glycan array binding signal (z-score),[48],2.11
same,glycan array binding signal (z-score),[49],0.433
same,glycan array binding signal (z-score),[50],-0.142
same,glycan array binding signal (z-score),[51],2.82
same,glycan array binding signal (z-score),[28],-0.086
same,glycan array binding signal (z-score),[52],-0.178
same,glycan array binding signal (z-score),[53],-0.43
same,glycan array binding signal (z-score),[54],-0.392
same,glycan array binding signal (z-score),[55],-0.297
